Shown is part of a subset that was picked to be rich in hits.
MARV entry inh – inhibitors of Marburg virus binding or cell entry; Marburg virus pseudotyped entry inhibition, cell reporter; AID 540276; 1.8% of 300,000 active; Potency, µM (top dose mostly 37.8 µM), for the others: at the highest dose activity change, negative = inhibition, actives largely listed as inhibitors; calls by dose curve; tested in HEK293 cells; note: potency is the fitted concentration of half-maximal effect; % is set by controls: 0 for no effect and ±100 for the full control effect
Vaccinia Venus – vaccinia inhibition (Venus reporter); Vaccinia virus Venus reporter expression, fluorescence; Potency, µM (highest dose often 36.5 µM), for inactives: at the top dose activity change, negative = inhibition, actives largely listed as inhibitors; 0.46% of 330,000 active; calls by dose curve; tested in A549 cells; note: potency is the fitted concentration of half-maximal effect; % is set by controls: 0 for no effect and ±100 for the full control effect; nearly all actives have a fitted effect of over 30% in size
CHX counter – counter-screen hit for Shiga toxin inhibitors, cycloheximide; cell reporter, cycloheximide protein synthesis inhibition counterscreen; max response, %; 12% of 300,000 active; AID 2314; in the data active = max response mostly above about 13%, no sharp cut-off; inactive = mostly below about 14%; note: read at 38.3 µM for the half of the compounds with a filed dose; 0% is about no effect
LASV entry inh – inhibitors of Lassa virus binding or cell entry; Lassa virus pseudotype entry inhibition, cell reporter; Potency, µM (top dose mostly 37.9 µM), for inactives: top-dose activity change, negative = inhibition, actives largely listed as inhibitors; 1.2% of 300,000 active; calls by dose curve; tested in HEK293 cells; note: potency is the fitted concentration of half-maximal effect; % is set by controls: 0 for no effect and ±100 for the full control effect; nearly all actives have a fitted effect of over 50% in size
Shiga toxin inh – Shiga toxin inhibition; Vero cells, Shiga toxin protein synthesis inhibition reporter; 9.2% of 290,000 active; inhibition, % at 38.7 µM; in the data active = inhibition mostly above about 28%, no sharp cut-off; inactive = mostly below about 43%; note: 0% is about no effect
VACV mCherry inh – vaccinia inhibition (mCherry reporter) | Potency, µM (highest dose often 36.5 µM), for inactives: at the highest dose activity change, negative = inhibition, most hits filed as inhibitors | Vaccinia virus mCherry reporter infection, fluorescence | 0.63% of 310,000 active | AID 720579; calls by dose curve; tested in A549 cells; note: potency is the fitted concentration of half-maximal effect; % is set by controls: 0 for no effect and ±100 for the full control effect; nearly all actives have a fitted effect of over 35% in size
Starred values were filed as active, the others as inactive; i = inactive; ? = inconclusive; · = no result shown; + = active, no number; [ ] = another dose, or the depositor's remark.

SMILES | MARV entry inh | Vaccinia Venus | CHX counter | LASV entry inh | Shiga toxin inh | VACV mCherry inh
O=C(/C=C/c1ccccc1)NC1CCSC1=O (configuration not stated) | -19% | -5% | 39* | 22% | 70* | -12%
CC(=O)Nc1ccc(SCC(c2ccccc2)N2CCN(C)CCC2=O)cc1 (configuration not stated) | · | · | 68* | · | 116* | ·
Cc1cccc(N(CC(O)CN2CCCC2)S(=O)(=O)c2ccccc2)c1 (configuration not stated) | ? | -3% | -6 | 1%[46.1 µM] | -14 | -24%
CCOC(=O)C1=C(COC(=O)/C=C/c2cccc(OC)c2OC)NC(=O)NC1C (configuration not stated) | 6% | -7% | 40* | 20% | 53* | i
COc1ccc(C(=O)OCc2ccccc2C#N)cc1S(=O)(=O)N1CCOCC1 | · | -6% | · | · | · | i
Cc1nn2c(NCCCN(C)C)c3c(nc2c1-c1ccccc1)CCCC3 | 7.1µM* | -8%[7.34 µM] | -2 | ? | -3 | -21%[7.34 µM]
ClC1(Cl)CC1CSc1nc2ccccc2[nH]1 (configuration not stated) | -1%[46.1 µM] | -10% | 42* | · | 61 | -14%
CC(Oc1ccccc1)C(=O)OCc1cc(=O)n2nc(C(C)C)sc2n1 (configuration not stated) | · | -5% | · | 7%[46.1 µM] | · | -3%
C[C@@H](CO)NC(=O)c1ccc2c3n(nc2c1)-c1ccc(Cl)cc1CO3 | · | -10% | 33* | · | 55* | 0%
O=C(COc1ccc2c3c(c(=O)oc2c1)CCC3)Nc1ccccn1 | · | · | 20* | · | 19 | ·
COc1ccc(NC(=O)c2cccc(N3C(=O)C4C5C=CC(C5)C4C3=O)c2)c(OC)c1 (configuration not stated) | · | · | 9 | · | 17 | ·
COc1ccccc1CCNC(=O)c1cc2c(=O)n3cccc(C)c3nc2n1C | · | -6% | · | -20%[46.1 µM] | · | -4%
CC(C)C(=O)Nc1nnc(SCc2cccc(F)c2)s1 | · | · | 14* | · | 49* | ·
CC(=Nc1ccccc1N)c1c(O)n(C)c(=O)n(C)c1=O | · | · | 24* | · | 72* | ·
Cc1ccc2c(c1C)-c1c(ccc(C)c1C)C(=O)C2=O | ? | 10µM* | · | ? | · | ?
O=C1CC[C@@H](CN(Cc2cccnc2)C2CCN(c3ccc(NC(=O)c4cnccn4)cc3)CC2)N1 | · | 2% | · | · | · | i
CCC1=NN=C(c2ccc(F)cc2)C(c2c[nH]c3ccccc23)N1O (configuration not stated) | ? | -11% | 28 | 16% | 74* | i
COc1ccccc1Nc1nc(C)c(C(=O)Nc2ccccc2)s1 | ? | -24% | 17 | ? | 56 | ?
O=C(CCCN1CCOCC1)c1ccc2c(c1)OCCO2 | 6% | -18% | 32* | 1% | 76 | -16%
Nc1c(C(=O)NCc2ccco2)nnn1-c1ccccc1 | 20% | -11% | 42* | 23% | 71* | -17%
Cc1cccc(C)c1NC(=S)NC(=O)CCc1ccccc1 | -21% | -23% | -2 | ? | 1 | -8%
COc1ccc(CCNC(=O)C(CC(C)C)N2Cc3ccccc3C2=O)c(OC)c1OC (configuration not stated) | · | -7% | · | -24%[46.1 µM] | · | -12%
COc1ccccc1OC(=O)c1ccc(SC)cc1OC | ? | -8% | 14* | 10µM* | 15 | i
CCOc1ccc(-c2nn(CC(=O)NC3CCCC3)c3c2cnc2ccc(C)cc23)cc1 | · | 8% | · | 0%[46.1 µM] | · | 1%
C[C@@H]1C[C@@H]([C@H](O)CC2CC(=O)NC(=O)C2)C(=O)[C@@H](C)C1 | · | 0.28µM* | · | · | · | 0.32µM*
SMILES | MARV entry inh | Vaccinia Venus | CHX counter | LASV entry inh | Shiga toxin inh | VACV mCherry inh
CCc1ccc(C2N3CC4(C)CN2CC(c2ccccc2)(C3)C4=O)cc1 (configuration not stated) | 7%[46.1 µM] | -5% | · | -10%[46.1 µM] | · | -9%
O=C(Nc1ccc(Cl)cc1)Nc1ccccc1CC[N+](=O)[O-] | -23%[46.1 µM] | -7% | 24 | ? | 41* | -13%
C(=N\N1CCN(c2ccccc2)CC1)/c1ccccc1 | ? | 2% | 14 | 2% | 21 | i
O=C(Cn1c(C(F)(F)F)nc2ccccc21)c1ccc(Br)cc1 | ? | -11% | -5 | ? | -18 | -9%
Cc1nc(N)sc1-c1csc(Nc2ccccn2)n1 | ? | -8% | 34* | ? | 122* | -21%
O=C(O)CCn1c(-c2ccccn2)nc2ccccc21 | 21%[46.1 µM] | -9% | 11* | 2%[46.1 µM] | 40 | i
Cc1cc(=O)c2ccccc2n1CC(=O)NCc1ccccc1 | 10µM* | -18% | -4 | ? | -2 | -2%
COc1ccc(C(C(=O)NC(C)(C)C)N(CCc2ccc(OC)c(OC)c2)C(=O)CCC(=O)Nc2cc(C)on2)cc1 (configuration not stated) | ? | -10% | -5 | -12%[46.1 µM] | -10 | i
Cn1cc(CCC(=O)NC2CC(C)(C)Cc3c2cnn3-c2ccc(F)cc2)cn1 (configuration not stated) | -4% | -17% | -2 | -10% | 4 | -2%
O=C(NCCc1ccccc1)c1cccc(S(=O)(=O)N2CCCCC2)c1 | ? | -17% | 28* | -34% | 40* | -23%
Cc1c(/C=N/NC(=O)C2(O)c3ccccc3-c3ccccc32)cnn1C | -1% | 1% | -2 | -1% | 8 | -21%
NC(=O)c1c(NC(=O)c2ccccc2)sc2c1CCN(Cc1ccccc1)C2 | · | -10% | 13* | · | 5 | 3%
NC(=O)C1(N2CCCCC2)CCN(c2nc(-c3ccccc3)cs2)CC1 | ? | ? | -3 | -29% | 21 | ·
Cc1csc(=O)n1CCC(=O)OCC(=O)Nc1ccc(Cl)cn1 | 17% | -10% | · | 4%[46.1 µM] | · | -14%
O=c1nc(-c2ccccc2)c2cc(Br)ccc2[nH]1 | -9%[46.1 µM] | -14% | -2 | -7%[46.1 µM] | -23 | i
O=C(Nc1ccccc1)C12CC3CC(C1)CC(n1cnc([N+](=O)[O-])n1)(C3)C2 | -10% | 7% | -5 | 6% | -9 | 13%
COc1cc(C(=O)ONC(=O)c2ccc(OC(F)F)cc2)cc(OC)c1OC | ? | -7% | 9 | 9.2µM* | 18 | -19%
COc1ccccc1NC(=O)C1=C(C)NC(=O)NC1c1ccccc1[N+](=O)[O-] (configuration not stated) | 5%[46.1 µM] | -1% | 30* | 8% | 45* | i
CCOC(=O)C(=O)c1c(-c2ccccc2)nc2ccccn12 | -23%[46.1 µM] | -7% | 0 | ? | -11 | -8%
O=C(Nc1ccccc1F)c1coc(=O)c(Br)c1 | -19%[46.1 µM] | 2% | 51* | -8% | + | 6%
O=C(/C=C/NNC(=O)c1ccccc1)c1ccccc1 | 2% | -19% | 27* | -1% | 20 | ·
Cc1ccc2cc(C#N)c(SCC(=O)NCC3CCCO3)nc2c1 (configuration not stated) | 4%[46.1 µM] | -10% | -4 | -3% | 24 | ·
CCCCn1c(N)c(N(CC)C(=O)c2ccccc2F)c(=O)[nH]c1=O | -21%[46.1 µM] | -9% | 28 | -1% | 27 | -4%
Cc1ccc(-n2c(N)c(-c3nc4ccccc4n3C)sc2=S)cc1 | ? | · | 11* | -2% | 18 | ·
O=C(Cn1nc(-c2ccc(Cl)cc2)c2ccccc2c1=O)Nc1cccc(C(F)(F)F)c1 | ? | 10% | · | -30%[46.1 µM] | · | -12%

Compound activity: PubChem, National Center for Advancing Translational Sciences (NCATS)
